Experimental data from PubChem BioAssay.

What follows are compounds tested on glycogen synthase kinase-3 (GSK3A per assay name; protocol says GSK3B) (assay: compounds binding glycogen synthase kinase-3 – biochemical, small-molecule microarray, 635 nm fluorescence, GSK3A, primary screen (AID 1103; note: the record names both GSK3A and GSK3B)). Details: fluorescence 635 nm, higher = more signal.
Compound CCCCOC(OCCCC)C(O)CSc1ccc2ccccc2c1 (configuration not stated) has a composite z-score of 0.68.
CCOC(=O)CCN1C(=O)[C@H]2[C@H]3[C@H](O)[C@H](O)CC(=O)[C@@H]3CC[C@H]2C1=O was tested, and the composite z-score was 0.917.
For CON=C(C)CCN1CCCc2nc(C)c(C)cc21, the composite z-score was 0.897.
COC(=O)CC=C1c2ccccc2[C@H](OC)[C@H]1C showed a composite z-score of -0.234.
For C=CC[C@@H]1C=C[C@H](ON=C[C@@H](NS(=O)(=O)c2ccc(C)cc2)[C@H](C)C=CCC(=O)OC)[C@@H](CO)O1, the composite z-score was -0.0166.
Work on O=C1C=C[C@@H](O)[C@@H]2[C@@H]3C(=O)N(c4cccc(Oc5ccccc5)c4)C(=O)[C@@H]3CC[C@@H]12 yielded a composite z-score of 0.499.
C=CC[C@@H]1C=C[C@H](Oc2ccc(C)cc2)[C@@H](COC(=O)NCc2cccc3ccccc23)O1 gave a composite z-score of -0.224.
With O=C1[C@H]2[C@H]3[C@H](O)[C@H](O)CC(=NOCc4ccccc4)[C@@H]3CC[C@H]2C(=O)N1c1cccc(Oc2ccccc2)c1 the composite z-score was 0.38.
Compound CCCC[C@H]1CN2[C@@H](CC[C@@H](C)[C@@H]2c2ccc(Br)cc2)C(=O)O1 has a composite z-score of 0.707.
For CCOC(=O)[C@H](Cc1ccccc1)NC(=O)CCC1CC(OC(=O)NCc2cccc3ccccc23)CC2(CCCC(COC(=O)NCc3ccc4c(c3)OCO4)O2)O1 (some centres not stated), the composite z-score was -0.0333.
CC(C)(C)N1C(=O)[C@H]2[C@H]3[C@H](O)[C@H](O)CC(=NNC(=O)OCc4ccccc4)[C@@H]3CC[C@H]2C1=O gave a composite z-score of 0.554.
With COc1ccc(OC[C@@H]2CC3[C@@H](c4ccc(Br)cc4)[C@H](C)CC[C@H]3C(=O)O2)cc1 (some centres not stated) the composite z-score was -0.274.
CC(C)=CCCC(C)=CCON=C1C[C@@H](O)[C@@H](O)[C@@H]2[C@@H]3C(=O)N(c4cccc(Oc5ccccc5)c4)C(=O)[C@@H]3CC[C@H]12 showed a composite z-score of 0.286.
Work on CCN1C(=O)[C@H]2[C@H]3[C@H](O)[C@H](O)CC(=NO[C@H](C)c4cn([C@H](CO)Cc5ccccc5)nn4)[C@@H]3CC[C@H]2C1=O yielded a composite z-score of 0.978.
C#CCCCON=C1C[C@@H](O)[C@@H](O)[C@@H]2[C@@H]3C(=O)N(C[C@@H]4CCCO4)C(=O)[C@@H]3CC[C@@H]12 was tested, and the composite z-score was 0.223.
Work on COC(=O)CC=C[C@@H](C)[C@@H](C=NOC[C@@H](O)COCc1ccco1)NS(=O)(=O)c1ccc(C)cc1 yielded a composite z-score of -0.268.
CC(=O)OC[C@H]1O[C@H](CC=NO[C@@H](C)c2cn([C@H](CO)Cc3ccccc3)nn2)C=C[C@@H]1OC(C)=O showed a composite z-score of 0.517.
With CCc1cc2c(nc1CC)CCN(CCC(C)=NO[C@@H]1O[C@H](COC(C)=O)[C@@H](OC(C)=O)[C@H](OC(C)=O)[C@H]1OC(C)=O)C2 the composite z-score was 0.642.
CC(C)(C)N1C(=O)[C@H]2[C@@H]3C(=CC[C@H]2C1=O)C(=O)[C@H]1O[C@H]1[C@H]3O was tested, and the composite z-score was 0.138.
Work on CC(C)=NOC(C)CN1CCCCc2nc(C)c(C)cc21 (configuration not stated) yielded a composite z-score of 0.0285.
With Cc1ccc2[nH]c3nc(CCCn4ccnc4-c4ccccc4)nnc3c2c1 the composite z-score was 1.22.
COc1ccc(COC(=O)NN=C2C[C@@H](O)[C@@H](O)[C@@H]3[C@@H]4C(=O)N([C@@H](C)c5ccccc5)C(=O)[C@@H]4CC[C@H]23)cc1 gave a composite z-score of -0.721.
For COC(=O)CC=C[C@@H](C)[C@@H](C=NOC(C)CN1CCCCc2nc(C)c(C)cc21)NS(=O)(=O)c1ccc(C)cc1 (some centres not stated), the composite z-score was 0.165.
Compound CO[C@@H]1COC(=O)[C@H](CCSC)NC(=O)CC=C[C@@H](C)COC(=O)[C@@H]2CCCN2C(=O)CC=C[C@H]1C has a composite z-score of 0.745.
COC(=O)[C@H](C)NC(=O)CC=C[C@@H](C)[C@@H]1C=C[C@H](O)[C@@H](CO)O1 was tested, and the composite z-score was 0.902.
CO[C@@H](C(C)C)[C@@H](C)C1OC(=O)CC1O (some centres not stated) showed a composite z-score of -0.051.
For COc1ccc(OC[C@@H](CO)OC)cc1, the composite z-score was 0.405.
Compound COC(=O)[C@H](C)NC(=O)CCC1CC(OC(=O)NCc2ccc3c(c2)OCO3)CC2(CCCC(COC(=O)NCCC(C)C)O2)O1 (some centres not stated) has a composite z-score of 0.69.
COc1cccc([C@H]2Oc3ccc(OC)cc3C(=NO[C@@H](C)c3cc(-c4c(C)cc(C)cc4C)no3)[C@@H]2O)c1 gave a composite z-score of -0.532.
Compound CCOC(=O)CCN1C(=O)[C@H]2[C@H]3[C@H](O)[C@H](O)CC(=NNC(=O)OCC)[C@H]3CC[C@H]2C1=O has a composite z-score of -0.542.
O=C1[C@H]2[C@H]3[C@H](O)[C@H](O)CC(=NOC[C@@H](O)COCc4ccco4)[C@@H]3CC[C@H]2C(=O)N1Cc1ccc2c(c1)OCO2 gave a composite z-score of 1.3.
Work on CC(=O)OC[C@H]1O[C@H](CC=NO[C@@H](C)c2cc(-c3c(C)cc(C)cc3C)no2)C=C[C@@H]1OC(C)=O yielded a composite z-score of -0.55.
